An excerpt weighted towards active compounds, which were near 1.2% of everything screened.
TR SRC2 fluor cs – alters Texas Red total fluorescence, flagging assay interference; TRb/SRC2 Texas Red total fluorescence interference; Potency, µM (titrated, usually from 106 µM); hit rate 0.29% among 280,000; AID 1479; active = well fitted curve in either direction with a large enough effect; inconclusive = small, poorly fitted or top-dose-only effect
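Human TRb ligand-binding domain at 0.6 uM with 20 nM Texas Red SRC2 peptide in Tris buffer containing 1 uM T3 and 5% DMSO, incubated with compound 5 h at ambient temperature. Total fluorescence (555/632 nm) calculated as parallel + 2 × perpendicular.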
TRb SRC2 PPI – disrupts binding of human TR beta to SRC2 | P10828 | TRbeta-SRC2 peptide binding, fluorescence polarization; receptor liganded with 1 µM T3 | Potency, µM (titrated, usually from 106 µM), hits mostly inhibitors | hit rate 0.065% among 280,000 | AID 1469; also: nearly all actives have a fitted effect of over 50% in size
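Compounds were added to 0.6 uM TRb ligand-binding domain and 20 nM Texas Red-labeled SRC2 peptide in Tris buffer containing 1 uM T3, incubated 5 hr at ambient temperature, then read by fluorescence polarization.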
RGS12 GoLoco inh – RGS12 GoLoco-Gai1 interaction inhibition; Gai1:RGS12 GoLoco peptide FP, rhodamine, 10 min; P63096; hit rate 0.44% among 230,000; Potency, µM (titrated, usually from 61.6 µM), hits mostly inhibitors; AID 880; active = well fitted inhibition curve with a large enough effect, not every such curve was filed as active; inactive = no such curve, though single readings can be large or run the other way; also: nearly all actives have a fitted effect of over 30% in size
VDR inh – inhibitors of human vitamin D receptor. VDR-SRC2-3 peptide fluorescence polarization, 2 h. Potency, µM, most hits filed as inhibitors. hit rate 0.93% among 400,000. AID 504847
Target sequence (P11473 whole entry, looked up): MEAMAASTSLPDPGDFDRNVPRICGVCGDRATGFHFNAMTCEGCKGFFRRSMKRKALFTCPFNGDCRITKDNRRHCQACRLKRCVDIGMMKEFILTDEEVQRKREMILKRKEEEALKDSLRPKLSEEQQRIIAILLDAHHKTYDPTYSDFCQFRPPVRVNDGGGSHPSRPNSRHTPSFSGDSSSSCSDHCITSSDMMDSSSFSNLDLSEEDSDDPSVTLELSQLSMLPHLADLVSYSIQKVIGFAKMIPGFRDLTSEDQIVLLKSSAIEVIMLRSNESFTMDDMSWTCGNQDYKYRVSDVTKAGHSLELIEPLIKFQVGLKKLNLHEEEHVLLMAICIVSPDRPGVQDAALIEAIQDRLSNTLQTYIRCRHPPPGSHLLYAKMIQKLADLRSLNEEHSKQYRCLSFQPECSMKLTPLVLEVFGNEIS
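Measured by FP: displacement of SRC2-3 coactivator peptide from VDR by library compounds, following a two-hour ambient incubation.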
KAT2A inh – blocks human GCN5L2 histone acetyltransferase. Q92830. Potency, µM (doses to about 58.9 µM), hits mostly inhibitors. GCN5L2 HAT assay, ThioGlo1 CoA-SH fluorescence. hit rate 0.21% among 390,000. AID 504327
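Free CoA generated was detected with ThioGlo1 (50uM) fluorescence at Ex340nm/Em540nm, read immediately and after 20 min at room temperature. Enzyme, 20 nM in HEPES pH 7.5 buffer, saw compounds 15 min before adding 75uM H3(1-25) peptide and 70uM acetyl-CoA.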
USP1-UAF1 confirm – USP1-UAF1 deubiquitinase inhibition validated; shares compounds with VDR inh; Ub-Rhodamine cleavage, fluorescence kinetic read; Potency, µM (top dose mostly 56.8 µM), usual class: inhibitors; hit rate 50% among 50
VDR inh confirm – confirmation of human vitamin D receptor inhibitors. shares compounds with VDR inh. VDR-coactivator inhibition assay, qHTS confirmation. Potency, µM, actives largely listed as inhibitors. hit rate 89% among 840. AID 602199
VDR FP fluor – blocks human VDR-coactivator binding in fluorescein assay; shares compounds with VDR inh; VDR-coactivator binding, fluorescein fluorescence polarization; Potency, µM (top dose mostly 57.1 µM), most hits filed as inhibitors; hit rate 48% among 840; AID 602200
VDR bla reporter – VDR (human) inhibition, cell-based beta-lactamase validation; shares compounds with VDR inh; VDR beta-lactamase reporter cells, FRET ratio; cells co-treated with VDR agonist LG190178; Potency, µM (doses to about 46.1 µM), actives largely listed as inhibitors; hit rate 23% among 840; AID 602202
VDR viability – counter-screen for vitamin D receptor inhibitors: cytotoxicity; shares compounds with VDR inh; Potency, µM (doses to about 48.3 µM), most hits filed as cytotoxic; cytotoxicity counter-screen, cell viability, qHTS; hit rate 18% among 840; also: nearly all actives have a fitted effect of over 75% in size
Hits are given with their value; – = inactive; ? = inconclusive; · = no result given; [ ] = dose if it differs, or a comment. Unless noted, calls follow the shape of the dose curve; as a rule, active = well fitted curve in the direction sought with a large enough effect; inconclusive = small, poorly fitted or top-dose-only effect, or another doubt; inactive = no such curve, though single readings can be large; an effect the other way counts as inactive or inconclusive.

SMILES	TR SRC2 fluor cs	TRb SRC2 PPI	RGS12 GoLoco inh	VDR inh	KAT2A inh	VDR inh confirm	VDR FP fluor	VDR bla reporter	VDR viability	others
CCCCNC(=O)Cn1c(SCc2ccccc2C)nc2ccncc21	·	·	·	–	·	·	·	·	·
O=C(O)COc1cccc(-c2ocnc2-c2nc(-c3ccccc3)c(-c3ccccc3)o2)c1	–	–	–	?	?	·	·	·	·	USP1-UAF1 confirm=59µM
CCc1ccc(OCCn2c(CCNC(=O)C3CCCCC3)nc3ccccc32)cc1	·	·	·	–	·	·	·	·	·
CC(C)N(C)C	–	–	–	·	·	·	·	·	·
Cc1ccc(S(=O)(=O)N[C@@H](Cc2ccccc2)C(=O)CCl)cc1	–	–	–	5.6µM	–	9.5	7.1µM	18µM	?	USP1-UAF1 confirm=47µM
COCCn1c(C)cc(C2=NNC(=Nc3ccccc3)SC2)c1C	–	–	–	–	–	·	·	·	·
CCCNC(=O)c1ccc(-c2nc(CS(=O)(=O)c3ccc(C)cc3)c(C)o2)cc1	–	–	·	–	–	·	·	·	·
O=C(CSc1nc2cc(S(=O)(=O)N3CCOCC3)ccc2o1)Nc1c(F)cccc1F	–	–	–	17.8µM	–	10.6	7.08µM	–	–
COC(=O)c1ccc(Cn2cc(/C=C\[N+](=O)[O-])c3ccccc32)o1	·	·	·	25µM	–	21	?	?	?
O=C(CSc1nc2ccc(S(=O)(=O)N3CCOCC3)cc2[nH]1)N1CCOCC1	–	–	–	22.4µM	–	3.77	?	–	–
CC1(C)CC(=O)C(C(c2cccc(O)c2O)C2C(=O)CC(C)(C)CC2=O)C(=O)C1	·	·	–[14.2 µM]	·	·	·	·	·	·
CC(OCc1ccccc1)C(NC(=O)OC(C)(C)C)C(=O)NC1COC2CC(n3ccc(=O)[nH]c3=O)OC12 (configuration not stated)	–	–	·	–	·	·	·	·	·
COc1ccc(Br)cc1C1NC(c2ccc3c(c2)OCO3)=CC(c2cc(Cl)ccc2O)N1 (configuration not stated)	·	·	·	50µM	·	?	?	?	–
CCCN1CNc2c(c(=O)[nH]c(=S)n2CCc2ccc(OC)cc2OC)C1	·	·	·	–	·	·	·	·	·
N=C(N)S[C@H]1c2ccccc2-c2cc([N+](=O)[O-])ccc21	·	·	–[14.2 µM]	·	·	·	·	·	·
CCC[C@@H]1CC(C(=O)NC(C2O[C@H](SC)C(OP(=O)(O)O)[C@H](O)[C@H]2O)[C@H](C)Cl)N(C)C1 (some centres not stated)	–	–	·	–	–	·	·	·	·
O=C(Nc1ccccn1)c1sc2cc([N+](=O)[O-])ccc2c1Cl	·	·	·	32µM	?	3.4	?	–	–
C=CC(=O)OCC(C)OCC(C)OCC(C)OC(=O)C=C (configuration not stated)	–	–	·	·	·	·	·	·	·
Cc1cccc(/C=C/C(=O)c2cc(Br)ccc(=O)c2O)c1	–	–	–	15.8µM	?	3.77	–	?	?
CCCOc1ccccc1/C=C1/C(=O)ON=C1C	·	·	·	25µM	–	13	?	–	–
CN(C)c1ccc(-n2cccc2/C=C/[N+](=O)[O-])cc1	–	–	–	35µM	–	13	8.9µM	?	?
CNc1ccc(Br)cc(C(=O)/C=C/c2cccc(Cl)c2Cl)c1=O	–	–	–	?	–	8.9	–	23µM	–
O=S(=O)(Nc1c(S(=O)(=O)c2ccccc2)c2nc3ccccc3nc2n1C1CCCCC1)c1ccccc1	–	?	–	?	–	0.35	0.35µM	–	–
O=C1C[C@H]2OCC=C3CN4CC[C@@]5(C(=O)O)[C@H](N1)C2[C@H]3C[C@H]45 (some centres not stated)	·	·	–[14.2 µM]	·	·	·	·	·	·
C[C@H](Oc1ccc(Oc2cnc3ccc(Cl)cc3n2)cc1)C(=O)O	·	·	–[14.2 µM]	·	·	·	·	·	·
SMILES	TR SRC2 fluor cs	TRb SRC2 PPI	RGS12 GoLoco inh	VDR inh	KAT2A inh	VDR inh confirm	VDR FP fluor	VDR bla reporter	VDR viability	others
COc1ccc(OC)c(NC(=O)c2nc(S(=O)(=O)Cc3ccccc3F)ncc2Cl)c1	·	·	·	·	·	2.8	4µM	16µM	11µM
CCCCCc1ccc(N)cc1	–	–	·	·	·	·	·	·	·
Cc1sc2c(c1C)C(=O)NC(c1ccccc1F)N2 (configuration not stated)	–	–	–	32µM	–	6.7	?	–	–
CO[Si](CCCNCCC[Si](OC)(OC)OC)(OC)OC	–	–	–	·	·	·	·	·	·
CCOC(=O)/C(C#N)=C1/C(=O)N(Cc2ccccc2)c2ccccc21	–	–	–	28µM	–	3.4	?	–	–
CCSc1nc2cc(S(=O)(=O)N3CCOCC3)ccc2o1	·	·	·	25.1µM	?	9.47	?	–	–
COc1ccc2nc(NC(=O)c3nc(S(=O)(=O)Cc4ccccc4F)ncc3Cl)sc2c1	–	–	·	–	?	·	·	·	·
CCCC(=O)NCCc1c2n(c3ccc(OC)cc13)CCCc1ccccc1-2	–	–	–	–	–	·	·	·	·	USP1-UAF1 confirm=?
CCCn1c(-c2ccc(OC)cc2)nc2c(=O)n(C)c(=O)[nH]c21	–	–	–	–	–	·	·	·	·
O=C1C2C3CCCC3=C3CCCC3C2C(=O)N1c1ccccc1Cl (configuration not stated)	·	·	·	–	·	·	·	·	·
O=C(NC1(O)C(=O)c2ccccc2C1=O)c1ccc(C(F)(F)F)cc1	–	–	–	1.78µM	–	4.74	?	–	–
Cc1c(Cc2ccc3c(c2)OCO3)sc(NC(=O)c2cccc3ccccc23)c1C(N)=O	–	–	–	?	–	10	14µM	?	–
C=C(C)C(=O)OCCN(C)C	–	–	·	·	·	·	·	·	·
CCC(=O)NC[C@H](Cc1ccc(OCCc2nc(-c3ccccc3)oc2C)cc1)N/C(C)=C\C(=O)c1ccc(C(F)(F)F)cc1	–	–	·	–	–	·	·	·	·
Cc1ccc(/C=N/Nc2cccc(C(=O)O)c2)s1	–	–	–	–	–	·	·	·	·

From PubChem
